Drawing on ChEMBL document CHEMBL1157539, “Thousands of chemical starting points for antimalarial lead identification” (Nature, 2010), this text covers Inhibition for 50 molecules.

Common to all, as to assay type: functional
Assay [1] has as its system Plasmodium falciparum. Briefly: GSK_TCMDC: Inhibition of Plasmodium falciparum 3D7 in whole red blood cells, using parasite LDH activity as an index of growth. Test compounds present at 2uM.
In assay [2] the test system is Plasmodium falciparum. Briefly: GSK_TCMDC: Inhibition of Plasmodium falciparum Dd2 in whole red blood cells, using parasite LDH activity as an index of growth. Test compounds present at 2uM.
Assay [3] concerns HepG2. Briefly: GSK_TCMDC: Percent inhibition of human HepG2 cell line. Test compounds present at 10uM.

One may read the Inhibition as the change of the read-out against control, counted positive when it falls. Low values mean a weak effect, high ones a strong effect. `CC(C)CNCc1cccc(-c2cccc(CNc3ccc4ncccc4c3)c2)c1.O=C(O)C(F)(F)F`: the Inhibition in assay [1] came out at 92%; in assay [2], 28%; in assay [3], 23%.

With `COc1cccc(NC(=O)c2ccc(NCCCN3CC(C)CC(C)C3)c([N+](=O)[O-])c2)c1` (stereo not given), the Inhibition in assay [1] is given as 100%; in assay [2], 68%; in assay [3], 14%.

With `O=C(NC1CCCCC1)c1ccc(O)c(-c2cccc(C(F)(F)F)c2)c1`, the Inhibition in assay [1] is on record as 97%; in assay [2], 87%; in assay [3], 8%.

As to `O=C(O)C(F)(F)F.O=c1[nH]ccc2nc(N[C@@H]3CCNC3)nc(Nc3cc(Cl)cc(Cl)c3)c12`, the Inhibition in assay [1] was 100%; in assay [2], 99%; in assay [3] it was 99%.

With `Cc1cc(C)c(C(=O)Nc2ccc3nc(C)cc(N)c3c2)c(C)c1.Cl`, the Inhibition in assay [1] was found to be 84%; in assay [2], 14%; in assay [3] it was 12%.

As for `CC(C)CCN(Cc1cncn1Cc1cccc(Cl)c1)C(=O)c1cncc(-c2ccccc2)c1`, the results for the Inhibition in assay [1], in assay [2] and in assay [3] were 99%, 0% and 9%, respectively.

For the molecule `Cc1nnsc1C(=O)Nc1cccc(-c2cccc(-c3nc4ccccc4[nH]3)c2)c1`, the Inhibition is on record as 100% in assay [1], 34% in assay [2] and 14% in assay [3].

As for `Cc1ccc2c(N/N=C/c3cccc([N+](=O)[O-])c3)cc(C)nc2c1`, the Inhibition in assay [1] was found to be 100%; in assay [2] it was 97%; in assay [3], 33%.

For `COc1ccc(-c2ncnc(C(F)(F)F)c2-c2ccc(Cl)cc2)c(O)c1`, the values for the Inhibition in assay [1], in assay [2] and in assay [3] were 100%, 22% and 1%, respectively.

`CCCc1ccc(S(=O)(=O)Nc2ccc3c(c2)CCC3)cc1`: the Inhibition in assay [1] was found to be 96%; in assay [2], 0%; in assay [3] it was 8%.

On to `CC12CCC(CN(CC(O)Cn3c4ccccc4c4cc(I)ccc43)C1)C2(C)C.Cl` (stereo not given), for which the Inhibition in assay [1] was determined as 94%; in assay [2] it was 82%; in assay [3], 0%.

For the molecule `COc1ccc(-c2cccc(NC(=O)c3cccc(C#N)c3)c2)cc1CN1CCNCC1.O=C(O)C(F)(F)F`, the Inhibition is reported as 100% in assay [1], 15% in assay [2] and 27% in assay [3].

Regarding `Cl.O=C(NCCCCN1CCC(c2ccc3c(c2OCCO)CCCC3)CC1)c1ccc2oc(-c3ccc(C(F)(F)F)cc3)cc2c1`, the Inhibition in assay [1] amounted to 93%; in assay [2], 56%; in assay [3] it was 54%.

Regarding `COc1cc(C=C(C2=NC(=O)CS2)c2nc3cccnc3n2C)ccc1O`, the Inhibition in assay [1] stood at 89%; in assay [2], 48%; in assay [3] it was 7%.

As to `COc1cc(Cc2cnc(N)nc2N)ccc1OCc1cccc(Oc2ccccc2)c1`, the Inhibition was found to be 84% in assay [1], 21% in assay [2] and 18% in assay [3].

As for `Br.CC[C@H]1CN2CCc3cc(OC)c(OC)cc3[C@@H]2C[C@@H]1CC1=NCCc2c1[nH]c1ccc(OCc3ccccc3)cc21`, the Inhibition is on record as 100% in assay [1], 89% in assay [2] and 57% in assay [3].

As for `O=C(NC1CCN(CCC(NC(=O)c2ccccc2)c2ccc(Cl)c(Cl)c2)CC1)c1ccc(Cl)cc1` (stereo not given), the Inhibition in assay [1] was determined as 97%; in assay [2] it was 36%; in assay [3] it was 17%.

Regarding `N=C(N)NC(=O)Nc1cc(Cl)c(Cl)c(Br)c1`, the values for the Inhibition in assay [1], in assay [2] and in assay [3] were 99%, 99% and 16%, respectively.

Take `CNC(=O)c1cnc(Nc2ccc(N3CCOCC3)cc2)nc1Nc1cccc(OC)c1.O=C(O)C(F)(F)F`: the Inhibition amounted to 96% in assay [1], 41% in assay [2] and 2% in assay [3].

Turning to `CN(C)Cc1ccc2cc(NC(=O)c3ccc(-c4ccc(Cl)cc4)cc3)ccc2c1`, the figures for the Inhibition in assay [1], in assay [2] and in assay [3] were 92%, 22% and 21%, respectively.

Regarding `Cc1cc(N[C@@H](Cc2ccccc2)C(=O)Nc2ccccc2)nc(NCCc2cccnc2)n1.O=C(O)C(F)(F)F`, the Inhibition in assay [1] is given as 95%; in assay [2], 57%; in assay [3], 32%.

Regarding `C=CCn1c(=N)c(C(=O)NC2CCCCC2)cc2c(=O)n3cccc(C)c3nc21`, the Inhibition in assay [1] stood at 92%; in assay [2], 58%; in assay [3] it was 0%.

Turning to `Cc1c(N=O)cc(C(C)(C)C)c(O)c1C(=O)Nc1ccc([N+](=O)[O-])cc1Cl`, the Inhibition was found to be 100% in assay [1], 98% in assay [2] and 72% in assay [3].

Turning to `O=C(NCc1cccnc1)C(c1cc2ccccc2o1)N1CCN(C(c2ccccc2)c2ccccc2)CC1` (stereo not given), the Inhibition is reported as 95% in assay [1], 81% in assay [2] and 12% in assay [3].

As for `FC(F)(F)c1cccc(CNCC2CCN(Cc3ccc4c(c3)OCO4)CC2)c1.O=C(O)C(F)(F)F`, the Inhibition in assay [1] was determined as 100%; in assay [2] it was 19%; in assay [3], 21%.

As for `CN(c1ccc(C(=O)N[C@@H](CCC(=O)O)C(=O)O)cc1)S(=O)(=O)c1ccc2nc(N)[nH]c(=O)c2c1`, the Inhibition is recorded as 97% in assay [1], 3% in assay [2] and 16% in assay [3].

Take `CN(C)C(=O)c1cc(CNCc2ccccc2)ccc1-c1cccc(CNCc2ccc(-c3ccccc3)cc2)c1.O=C(O)C(F)(F)F`: the Inhibition in assay [1] is reported as 90%; in assay [2] it was 12%; in assay [3] it was 27%.

As to `COc1ccc2[nH]c(C)cc(=NN=Cc3ccncc3)c2c1`, the Inhibition in assay [1] stood at 100%; in assay [2], 68%; in assay [3] it was 6%.

On to `CNc1ccc(CNCc2cccc(-c3ccc(-c4nc5cc(C(F)(F)F)ccc5[nH]4)cc3)c2)cc1.O=C(O)C(F)(F)F`, for which the results for the Inhibition in assay [1], in assay [2] and in assay [3] were 100%, 100% and 21%, respectively.

For the molecule `COc1ccc(C(O)CNC(C)CCc2ccccc2)cc1C(F)(F)F.Cl` (stereo not given), the results for the Inhibition in assay [1], in assay [2] and in assay [3] were 99%, 100% and 3%, respectively.

Take `CC1(C)N=C(N)N=C(N)N1c1cccc(I)c1.Cl`: the values for the Inhibition in assay [1], in assay [2] and in assay [3] were 95%, 85% and 68%, respectively.

Turning to `CN(CCC(O)c1ccc(Cl)c(Cl)c1)CC1CC1C(=O)c1ccccc1` (stereo not given), the Inhibition in assay [1] stood at 98%; in assay [2], 96%; in assay [3], 11%.

For the molecule `O=C(Nc1ccccc1Br)c1cn(-c2ccccc2)nc1-c1cccc([N+](=O)[O-])c1`, the results for the Inhibition in assay [1], in assay [2] and in assay [3] were 92%, 36% and 7%, respectively.

Consider `COc1ccc2ncc(F)c(CCN3C4CCC3CC(NCc3cc5c(cn3)OCS5)C4)c2n1.Cl` (stereo not given), for which the Inhibition worked out at 95% in assay [1], 48% in assay [2] and 15% in assay [3].

Consider `Cn1cnc(CCNC(=O)c2cccc(-c3csc(-c4nc5ccccc5[nH]4)c3)c2)c1`, for which the Inhibition in assay [1] amounted to 100%; in assay [2], 26%; in assay [3] it was 33%.

With `COCCN(CCOC)c1ncc(-c2ccsc2)c(-c2nc(C)c(C)s2)n1`, the Inhibition worked out at 96% in assay [1], 63% in assay [2] and 1% in assay [3].

`O=C(NCC1CCC(C(=O)NC2CCCc3ccccc32)CC1)c1ccc(O)c(-c2ccc(Cl)c(Cl)c2)c1` (stereo not given): the Inhibition is given as 93% in assay [1], 86% in assay [2] and 0% in assay [3].

As to `O=C(O)C(F)(F)F.OC1(c2ccccc2)CCN(Cc2cccc(-c3c[nH]c4nc(NC5CCCC5)ncc34)c2)C1` (stereo not given), the Inhibition in assay [1] came to 92%; in assay [2], 31%; in assay [3], 42%.

`Cc1nnsc1C(=O)Nc1cccc(-c2cccc(-c3nc4cc(F)ccc4[nH]3)c2)c1`: the Inhibition in assay [1] is 100%; in assay [2], 45%; in assay [3], 35%.

`CCCNCc1ccc(-c2ccc(CNC3Cc4ccccc4C3)cc2)nc1.O=C(O)C(F)(F)F`: the figures for the Inhibition in assay [1], in assay [2] and in assay [3] were 97%, 32% and 23%, respectively.

Take `Cn1nc2ccc3ccccc3c2nc1=N.I`: the Inhibition in assay [1] is given as 91%; in assay [2] it was 85%; in assay [3], 100%.

With `Cc1nnsc1C(=O)Nc1ccc(-c2cccc(-c3nc4cc(C(F)(F)F)ccc4[nH]3)c2)cc1`, the Inhibition in assay [1] came to 97%; in assay [2], 36%; in assay [3], 69%.

With `Cc1ccc(-n2c(Cc3cccc4ccccc34)nnc2SCCC#N)c(C)c1`, the Inhibition was found to be 95% in assay [1], 98% in assay [2] and 0% in assay [3].

`c1cncc(-c2cc(N3CCc4ccccc4C3)nc(-c3ccncc3)n2)c1`: the Inhibition in assay [1] was 100%; in assay [2], 100%; in assay [3] it was 56%.

`CCN(CC)CCCCCNc1c2ccc(Cl)cc2nc2ccc(OC)cc12.Cl`: the Inhibition is on record as 99% in assay [1], 99% in assay [2] and 96% in assay [3].

As for `Cc1[nH]c(C)c(-c2ccc(OCc3ccc(OC(F)(F)F)cc3)nc2)c(=O)c1Br`, the values for the Inhibition in assay [1], in assay [2] and in assay [3] were 98%, 97% and 10%, respectively.

`O=C(CC(=O)Nc1cc(Cl)cc(Cl)c1)Nc1cc(Cl)cc(Cl)c1`: the Inhibition in assay [1] is given as 95%; in assay [2], 96%; in assay [3], 0%.

For `CCn1c(-c2nonc2N)nc2c(-c3cccc(NC(=O)Nc4ccccc4OC)c3)ncc(OCCCN)c21.O=C(O)C(F)(F)F`, the Inhibition was determined as 92% in assay [1], 58% in assay [2] and 84% in assay [3].

On to `COc1cccc(NC(=O)Nc2cc(C)nc3ccccc23)c1`, for which the Inhibition stood at 100% in assay [1], 48% in assay [2] and 2% in assay [3].

In the case of `CCCC(C)Nc1nc(C)cc(N[C@@H](CC(C)C)C(=O)NCCOc2ccccc2)n1.O=C(O)C(F)(F)F` (stereo not given in full), the Inhibition in assay [1] is 93%; in assay [2], 28%; in assay [3], 15%.
